Experimental data from PubChem BioAssay AID602292 (National Center for Advancing Translational Sciences (NCATS), 2012).
Among all 1,300 compounds or so, about 380 (29%) were called active. About 37% were inconclusive and are not listed. Some of the results follow. A number with no mark means an inactive call. Calls follow the shape of the dose curve; as a rule, active = well fitted inhibition curve with a large enough effect; inconclusive = small, poorly fitted or top-dose-only effect; inactive = flat fitted curve, though single readings scatter.

target: Thyrotropin receptor (Homo sapiens) (UniProt P16473); assay: qHTS for antagonists of the Thyroid Stimulation Hormone Receptor: Hit Validation in Primary Screen; conditions: TSHR-expressing cells, cAMP antagonist mode; series mostly up to 58 µM; activity change, negative = inhibition: at the top concentration; also: nearly all actives have a fitted effect of over 80% in size;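 as to activity change, negative = inhibition: cells stimulated with TSH at EC80 of 4 nM during compound exposure; cAMP by competitive HTRF where cellular cAMP lowers the 665 nm FRET signal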
Sequence (P16473 whole entry, looked up): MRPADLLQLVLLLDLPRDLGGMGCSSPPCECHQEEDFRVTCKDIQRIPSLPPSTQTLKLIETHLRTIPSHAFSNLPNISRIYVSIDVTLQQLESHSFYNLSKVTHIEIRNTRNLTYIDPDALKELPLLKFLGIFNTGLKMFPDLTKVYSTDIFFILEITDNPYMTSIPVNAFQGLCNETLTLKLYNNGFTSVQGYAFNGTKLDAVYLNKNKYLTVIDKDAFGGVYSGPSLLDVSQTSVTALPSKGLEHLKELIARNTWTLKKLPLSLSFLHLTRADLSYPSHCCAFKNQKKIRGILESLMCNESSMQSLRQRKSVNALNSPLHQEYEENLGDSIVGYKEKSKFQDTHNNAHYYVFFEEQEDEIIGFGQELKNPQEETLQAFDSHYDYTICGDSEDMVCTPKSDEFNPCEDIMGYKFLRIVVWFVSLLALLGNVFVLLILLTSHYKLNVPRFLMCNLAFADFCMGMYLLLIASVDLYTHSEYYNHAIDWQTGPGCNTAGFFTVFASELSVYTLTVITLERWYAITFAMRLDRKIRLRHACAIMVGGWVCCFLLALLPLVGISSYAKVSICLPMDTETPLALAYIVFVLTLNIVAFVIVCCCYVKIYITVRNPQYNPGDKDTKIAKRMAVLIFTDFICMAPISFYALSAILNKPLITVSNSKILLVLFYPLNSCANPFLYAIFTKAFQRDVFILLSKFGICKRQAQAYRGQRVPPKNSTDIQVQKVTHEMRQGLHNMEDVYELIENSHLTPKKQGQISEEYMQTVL
In short: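 Competitive HTRF detected cAMP in lysates of TSHR cells, read 30 minutes after antibody and d2 addition at room temperature. Before lysis, cells had 2 hours at 37 deg C with compound plus EC80 TSH, 4nM final.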
% is scaled to controls: 0 for no effect and ±100 for the full control effect; potency is read from the fitted curve at half-maximal effect.

Row | SMILES | activity change, negative = inhibition [%] | Potency
1 | C=CCNC(=O)c1ccc(NC(=O)C2=CSCCO2)cc1 | -9.28 | 
2 | CCc1ccc(-c2nnn(CCC(=O)OC)n2)cc1 | -0.749 | 
3 | CC1CC(=O)N(c2ccc(C(C)C)cc2)C(=O)C1 | -1.5 | 
4 | COc1ccc(C(CC(=O)N2CCOCC2)c2c(OC)cc(OC)c3c(-c4ccccc4)cc(=O)oc23)cc1 (stereo not drawn) | -7.58 | 
5 | O=[N+]([O-])c1cc(Br)c(O)c(/C=N/Nc2nnnn2-c2cccc3ccccc23)c1 |  | 7.57 µM (active)
6 | COc1cccc(OC)c1C(=O)Nc1ccc2c(c1)N(S(=O)(=O)c1cccs1)CCC2 | -6.48 | 
7 | CCOC(=O)C1=C(C)Nc2ccccc2N=C1NC(=O)c1cc(C)on1 | -4.52 | 
8 | Cc1ccc(NC(=O)Nc2ccc3c(c2)OCO3)c(OC(F)F)c1 | -10.4 | 
9 | Cc1cccc(OCc2nnc(SCC(=O)N3c4ccccc4CCc4ccccc43)o2)c1 | -4.87 | 
10 | CC(C)S(=O)(=O)C1=NSC2=NC(=O)/C(=C\c3ccc(-c4ccccc4)o3)C(=N)N21 |  | 3.79 µM (active)
11 | O=c1[nH]c(=S)[nH]c2c1CN(Cc1ccc(F)cc1)CC2 | -8.38 | 
12 | CC(C)C(c1nnnn1Cc1ccco1)N1CCN(c2nc3ccccc3s2)CC1 (stereo not drawn) |  | 30.1 µM (active)
13 | COc1ccc(-c2nnc(CSc3nc4ccccc4c(=O)n3CC3CCCO3)o2)cc1OC (stereo not drawn) | -0.893 | 
14 | COc1ccc(Nc2ccc([N+](=O)[O-])c3nonc23)c(OC)c1 | -3.05 | 
15 | COc1ccccc1N1CCN(C(=O)CCC(=O)N2CCN(c3ccc(F)cc3)CC2)CC1 | -12.6 | 
16 | CN(C)c1ccc(/C=C/c2ccc3c4ccccc4ccc3[n+]2-c2ccccc2)cc1 |  | 23.9 µM (active)
17 | CC1CC(C)CN(CCCNC(=O)CN2C(=O)COc3ccc(S(=O)(=O)N4CCOCC4)cc32)C1 (stereo not drawn) | -3.14 | 
18 | COc1ccc(C(=O)Nc2ccc(Cl)c(S(=O)(=O)Nc3ccccc3OC)c2)cc1 |  | 12 µM (active)
19 | Cc1ccccc1C(=O)N1CCN(c2ccc(NC(=S)NC(=O)c3ccco3)cc2)CC1 |  | 21.3 µM (active)
20 | Cn1c(N)c(Sc2ccccc2[N+](=O)[O-])c(=O)n(C)c1=O | -4.78 | 
21 | O=C(Nc1ccc(C(F)(F)F)cc1)c1csc(-c2ccncc2)n1 |  | 60.1 µM (active)
22 | CCc1cc(CNC(=O)CC2C(=O)NCCN2Cc2ccc(-c3ccccc3)cc2)on1 (stereo not drawn) | -10.3 | 
23 | COC(=O)Cc1c(C)[nH]n(-c2cc(Cl)cc(Cl)c2)c1=O | -7.75 | 
24 | Clc1ccc(CSc2nnc(CNc3cccc(Cl)c3)o2)cc1 |  | 23.9 µM (active)
25 | Fc1ccc2[nH]c3c(N4CCN(Cc5ccc6c(c5)OCO6)CC4)ncnc3c2c1 |  | 23.9 µM (active)

Row | SMILES | activity change, negative = inhibition [%] | Potency
26 | Cc1cccc(/C=C/C(=O)c2cc(Br)ccc(=O)c2O)c1 |  | 15.1 µM (active)
27 | CN(C)C(=O)[C@H]1C[C@H]1[C@@H](O)[C@H](CO)NC(=O)[C@H](COCc1ccccc1)NC(=O)OC(C)(C)C | 1.35 | 
28 | COc1ccc(NS(=O)(=O)c2cn(C)cn2)cc1Cl | -6.08 | 
29 | CC(C)COc1cccc(-c2cc(C(=O)Nc3ccon3)c3ccccc3n2)c1 | -9.56 | 
30 | N#Cc1c(F)cccc1N1CCN(Cc2ccc3c(c2)OCO3)CC1 | -2.54 | 
31 | Cc1ccc(-n2c(Cl)c(Cl)nc(Cl)c2=O)cc1 |  | 26.9 µM (active)
32 | CC1CCc2c(sc(NC(=O)c3ccco3)c2C(=O)O)C1 (stereo not drawn) | -15.3 | 
33 | COc1ccc(-c2sc3ccc(N4CCOCC4)cc3c2C#CCO)cc1 |  | 19 µM (active)
34 | O=C(Cn1ncc2c([nH]c3ccccc32)c1=O)NCC1CCN(Cc2ccc(F)cc2)CC1 | -2.88 | 
35 | O=C(Oc1c(Br)cc([N+](=O)[O-])cc1Br)c1cccnc1 |  | 4.26 µM (active)
36 | O=[N+]([O-])c1ccc(NC(=S)NCCc2ccc(F)cc2)cc1 |  | 9.53 µM (active)
37 | Cc1ccc(-c2nnc(SCC(=O)NC3CCCC3)n2C)cc1 | -11.3 | 
38 | COc1cc([N+](=O)[O-])cc(/C=C2/SC(=S)N(Cc3ccccc3)C2=O)c1O |  | 10.7 µM (active)
39 | N/C(=N\OC(=O)Nc1ccccc1)c1cccc(C(F)(F)F)c1 | -6.25 | 
40 | O=C(Nc1ccc([N+](=O)[O-])cc1Cl)c1cc(Cl)ccc1O |  | 0.338 µM (active)
41 | CSC1=NSC2=NC(=O)/C(=C\c3coc4ccccc4c3=O)C(=N)N12 |  | 2.69 µM (active)
42 | O=C(COc1cccc2ccccc12)Nc1ccc(Cl)cc1C(=O)O |  | 4.78 µM (active)
43 | CC(=O)N/C(=C\c1ccc(Cl)cc1)C(=O)O | -3.51 | 
44 | Cc1nc(SCC(=O)N2CCN(c3ccccc3)CC2)n[nH]1 | -6.86 | 
45 | COc1ccc(-c2csc(/C(C#N)=C\c3ccc(O)c([N+](=O)[O-])c3)n2)cc1OC |  | 1.9 µM (active)
46 | COC(=O)[C@H]1[C@H]2C[C@@H]3c4[nH]c5cc(OC)ccc5c4CCN3C[C@H]2C[C@@H](OC(=O)/C=C/c2cc(OC)c(OC)c(OC)c2)[C@@H]1OC | -11.4 | 
47 | Cc1ccc(NC(=O)CCc2nnc3ccc(NCc4ccco4)nn23)nc1 | -7.92 | 
48 | CCOC(=O)COc1ccc(Br)cc1/C=C/c1[nH]c(=O)[nH]c(=O)c1[N+](=O)[O-] |  | 23.9 µM (active)
49 | NC(=O)c1cc(S(=O)(=O)NCc2ccc(F)cc2)cs1 | -2.42 | 
50 | CC(C)N(C(=O)Cn1c(-c2cccnc2)ccc(C#N)c1=O)C(C)C | -6.8 | 

Row | SMILES | activity change, negative = inhibition [%] | Potency
51 | CCc1ccc(N/C(SCc2cccc(F)c2)=C(/C#N)C(=O)NCc2ccco2)cc1 | -5.33 | 
52 | COc1cc2ccccc2cc1C(=O)N1CCCC1 | -4.72 | 
53 | O=C(NCc1cccc(Cl)c1)c1cc(COc2ccc3ncccc3c2)on1 |  | 9.53 µM (active)
54 | Cc1ccnc(OC(C(=O)O)C(OCCc2ccccc2)(c2ccccc2)c2ccccc2)n1 (stereo not drawn) | -6.8 | 
55 | CC(=O)N1c2ccc(S(=O)(=O)NCCC(=O)Nc3ccccc3C)cc2CC1C (stereo not drawn) | -0.317 | 
56 | CCCCNc1c(-c2cccc(-c3ccc(OC)cc3)c2)nc2ccc(C)cn12 |  | 37.9 µM (active)
57 | CC(=O)N(C)c1ccc(N=NC2C(=O)N(C(N)=S)N=C2C)cc1 (stereo not drawn) | -11.7 | 
58 | Cc1cccc(-c2noc(CN(C)C(=O)c3ccco3)n2)c1 | -14.8 | 
59 | Cc1ccc(CCC(=O)NCc2ccccc2)o1 | -3.92 | 
60 | Clc1ccc(C2Nc3cccc4cccc(c34)N2)cc1 | -8.7 | 
61 | C#C[C@]1(OC(C)=O)CCC2C3CCC4=CC(=O)CC[C@@H]4C3CC[C@@]21C (stereo partly drawn) |  | 13.5 µM (active)
62 | O=C(N[C@H]1C/C=C\C(c2cccc(F)c2)N(Cc2ccccc2)C(=O)C1)OCC1c2ccccc2-c2ccccc21 (stereo partly drawn) | -5.96 | 
63 | CC(C)Oc1ccc(C(=O)Nc2ccc(Cl)c(S(=O)(=O)Nc3ccc(Cl)cc3)c2)cc1 |  | 21.3 µM (active)
64 | Cc1onc(-c2c(Cl)cccc2Cl)c1C(=O)N1CCc2ccccc2C1 | -6.77 | 
65 | COc1cccc(OC)c1C(=O)Nc1sc2c(c1C#N)CCC2 | -8.84 | 
66 | CCS(=O)(=O)c1ccc(C(=O)Nc2ccccc2)c(Cl)c1Cl | -11.7 | 
67 | CCOc1ccccc1-n1c(=S)sc2c(=O)n(-c3ccc(F)cc3)c(SCC(=O)O)nc21 | -3.34 | 
68 | CCCCCC/C(C)=C1/SC(=S)NC1=O |  | 30.1 µM (active)
69 | Cc1ccc2c(c1)[nH]c1c(N3CCN(Cc4ccccc4)CC3)ncnc12 |  | 30.1 µM (active)
70 | Cc1ccc(S(=O)(=O)N(CC(=O)NCc2ccccn2)c2ccc(Cl)cc2)cc1 | -3.4 | 
71 | Nc1nc2nc(-c3ccccc3)cc(C(F)(F)F)c2s1 | -6.22 | 
72 | COc1ccc(N(CC(=O)Nc2cc(Cl)ccc2OC)S(=O)(=O)c2c(C)noc2C)cc1 | -11.3 | 
73 | COCCNc1cnn(-c2ccccc2)c(=O)c1Cl | -16.4 | 
74 | CC1=C/C(=N\OS(=O)(=O)c2ccccc2)C(C)=CC1=O |  | 4.78 µM (active)
75 | N#Cc1ccc(C(=O)Nc2nc(-c3cccs3)c(C(=O)C(F)(F)F)s2)cc1 |  | 6.01 µM (active)

Row | SMILES | activity change, negative = inhibition [%] | Potency
76 | Cc1ccc(OC(F)F)c(NC(=O)Nc2cccc(C(F)(F)F)c2)c1 |  | 26.9 µM (active)
77 | COc1ccccc1C1CCN(c2cc(O)ccc2[N+](=O)[O-])CC1 |  | 37.9 µM (active)
78 | Cc1ccc(-c2ccc(/C=N/N=C3/NC(=O)C(CC(=O)O)S3)o2)c([N+](=O)[O-])c1 (stereo not drawn) | -7.03 | 
79 | Cc1ccc(S(=O)(=O)N2CCN(C(=O)Cc3ccsc3)CC2)c(C)c1 | -0.288 | 
80 | NC(=O)CSc1oc(-c2ccco2)nc1S(=O)(=O)c1ccccc1 | -12.3 | 
81 | C[C@@H](NC(=O)[C@@H]1Cc2ccccc2CN1)C(=O)NC1CCCCC1 | -1.93 | 
82 | Cc1cc(C)c2oc(C(=O)Nc3ccc(S(=O)(=O)Nc4nccc(C)n4)cc3)cc(=O)c2c1 | -4.03 | 
83 | O=C(COC(=O)c1ccccc1C(=O)c1ccc(Cl)c([N+](=O)[O-])c1)NC1CCCCCC1 |  | 23.9 µM (active)
84 | COC(=O)c1ccc(NC(=O)Nc2ccc(F)c(Cl)c2)cc1 |  | 19 µM (active)
85 | Cc1cc(NC(=O)c2cc(-c3ccco3)on2)nn1Cc1ccc(Cl)cc1 |  | 30.1 µM (active)
86 | Cc1ccc(S(=O)(=O)N(Cc2ccccc2)c2ccccc2C(=O)N2CCCCC2)cc1 | -7.23 | 
87 | CCCCNC(=O)CC1C(=O)N(Cc2ccccc2)C(C)c2nc3ccccc3n21 (stereo not drawn) | 1.18 | 
88 | CCCC(=O)OCCNc1cc(Sc2nc3ccccc3[nH]2)c2nonc2c1[N+](=O)[O-] |  | 23.9 µM (active)
89 | Nc1ccc(C(=O)NC2CCSc3ccccc32)cc1[N+](=O)[O-] (stereo not drawn) | -14.1 | 
90 | CC(C)C1Nc2c(O)cc(Cl)c([N+](=O)[O-])c2C2C=CCC21 (stereo not drawn) |  | 8.49 µM (active)
91 | C=CCn1c(SCC(=O)c2cccs2)nc2sc(CC)cc2c1=O |  | 21.3 µM (active)
92 | COc1ccc(-c2c(C(F)(F)F)[nH]n3c(=O)cc(-c4ccccc4)nc23)cc1 |  | 19 µM (active)
93 | O=C(COc1ccc(-c2ccccc2)cc1)Nc1cccnc1 |  | 37.9 µM (active)
94 | O=C(O)c1ccc(S(=O)(=O)N(Cc2ccccc2)Cc2ccccc2)cc1 | -7.63 | 
95 | Cc1ccc(S(=O)(=O)N2CCOCC2)cc1N/N=C(\C#N)c1nc2ccccc2[nH]1 | -10.7 | 
96 | CCN(C(=O)CSc1nnc(CNc2cccc(OC)c2)n1C1CCCCC1)C1CCS(=O)(=O)C1 (stereo not drawn) | -3.31 | 
97 | CC(=O)C1=C(O)C(=O)N(c2ccc(O)cc2)C1c1cccc(F)c1 (stereo not drawn) | -6.31 | 
98 | O=C(O)c1ccc(S(=O)(=O)/N=C2\C=C(Nc3ccccc3F)C(=O)c3ccccc32)cc1 |  | 37.9 µM (active)
